{"source": "paper PMC5540273", "about": "(PLoS ONE, 2017);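 further: KINOMEscan kinase panel screen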", "details_in_all_cases": "concentration: 1 μM, replicates: in singlicate; n = 1", "key": {"VEGFR2": {"tested_on": "T1, VEGFR2", "T1 construct": "gene KDR"}, "VPS34": {"tested_on": "T2, VPS34", "T2 construct": "gene PIK3C3"}, "VRK2": {"tested_on": "VRK2"}, "WEE1": {"tested_on": "WEE1"}, "WEE2": {"tested_on": "WEE2"}, "WNK1": {"tested_on": "WNK1"}, "WNK2": {"tested_on": "WNK2"}, "WNK3": {"tested_on": "WNK3"}, "WNK4": {"tested_on": "WNK4"}, "YANK1": {"tested_on": "T3, YANK1", "T3 construct": "gene STK32A"}}, "data": [{"compound": "O=c1cc(N2CCOCC2)nc2n(Cc3ccccc3F)ccn12", "note": "[GSK2297428]", "values": [{"measurement": "%Inh", "setting": "VEGFR2", "value": 0, "unit": "%"}, {"measurement": "%Inh", "setting": "VPS34", "value": 94, "unit": "%"}, {"measurement": "%Inh", "setting": "VRK2", "value": 0, "unit": "%"}, {"measurement": "%Inh", "setting": "WEE1", "value": 0, "unit": "%"}, {"measurement": "%Inh", "setting": "WEE2", "value": 0, "unit": "%"}, {"measurement": "%Inh", "setting": "WNK1", "value": 0, "unit": "%"}, {"measurement": "%Inh", "setting": "WNK2", "value": 0, "unit": "%"}, {"measurement": "%Inh", "setting": "WNK3", "value": 19, "unit": "%"}, {"measurement": "%Inh", "setting": "WNK4", "value": 0, "unit": "%"}, {"measurement": "%Inh", "setting": "YANK1", "value": 0, "unit": "%"}]}, {"compound": "c1ccc(-c2ccnc3[nH]ccc23)cc1", "note": "[SB-693578]", "values": [{"measurement": "%Inh", "setting": "VEGFR2", "value": 32, "unit": "%"}, {"measurement": "%Inh", "setting": "VPS34", "value": 0, "unit": "%"}, {"measurement": "%Inh", "setting": "VRK2", "value": 27, "unit": "%"}, {"measurement": "%Inh", "setting": "WEE1", "value": 10, "unit": "%"}, {"measurement": "%Inh", "setting": "WEE2", "value": 23, "unit": "%"}, {"measurement": "%Inh", "setting": "WNK1", "value": 0, "unit": "%"}, {"measurement": "%Inh", "setting": "WNK2", "value": 11, "unit": "%"}, {"measurement": "%Inh", "setting": "WNK3", "value": 48, "unit": "%"}, {"measurement": "%Inh", "setting": "WNK4", "value": 37, "unit": "%"}, {"measurement": "%Inh", "setting": "YANK1", "value": 0, "unit": "%"}]}, {"compound": "COc1ccc(Nc2nccc(NCCNC(=O)Nc3cc(C)ccc3C)n2)cc1", "note": "[GSK1379899]", "values": [{"measurement": "%Inh", "setting": "VEGFR2", "value": 2, "unit": "%"}, {"measurement": "%Inh", "setting": "VPS34", "value": 4, "unit": "%"}, {"measurement": "%Inh", "setting": "VRK2", "value": 0, "unit": "%"}, {"measurement": "%Inh", "setting": "WEE1", "value": 0, "unit": "%"}, {"measurement": "%Inh", "setting": "WEE2", "value": 0, "unit": "%"}, {"measurement": "%Inh", "setting": "WNK1", "value": 0, "unit": "%"}, {"measurement": "%Inh", "setting": "WNK2", "value": 10, "unit": "%"}, {"measurement": "%Inh", "setting": "WNK3", "value": 0, "unit": "%"}, {"measurement": "%Inh", "setting": "WNK4", "value": 0, "unit": "%"}, {"measurement": "%Inh", "setting": "YANK1", "value": 0, "unit": "%"}]}, {"compound": "NS(=O)(=O)c1cccc(N/C=C2\\C(=O)Nc3ccc(S(=O)(=O)Cc4c(Cl)cccc4Cl)cc32)c1", "note": "[GSK398099]", "values": [{"measurement": "%Inh", "setting": "VEGFR2", "value": 0, "unit": "%"}, {"measurement": "%Inh", "setting": "VPS34", "value": 0, "unit": "%"}, {"measurement": "%Inh", "setting": "VRK2", "value": 0, "unit": "%"}, {"measurement": "%Inh", "setting": "WEE1", "value": 10, "unit": "%"}, {"measurement": "%Inh", "setting": "WEE2", "value": 20, "unit": "%"}, {"measurement": "%Inh", "setting": "WNK1", "value": 20, "unit": "%"}, {"measurement": "%Inh", "setting": "WNK2", "value": 8, "unit": "%"}, {"measurement": "%Inh", "setting": "WNK3", "value": 0, "unit": "%"}, {"measurement": "%Inh", "setting": "WNK4", "value": 0, "unit": "%"}, {"measurement": "%Inh", "setting": "YANK1", "value": 1, "unit": "%"}]}, {"compound": "Nc1cccc(-c2ccc3c(N)n[nH]c3c2)n1", "note": "[GSK2192730]", "values": [{"measurement": "%Inh", "setting": "VEGFR2", "value": 19, "unit": "%"}, {"measurement": "%Inh", "setting": "VPS34", "value": 1, "unit": "%"}, {"measurement": "%Inh", "setting": "VRK2", "value": 0, "unit": "%"}, {"measurement": "%Inh", "setting": "WEE1", "value": 0, "unit": "%"}, {"measurement": "%Inh", "setting": "WEE2", "value": 0, "unit": "%"}, {"measurement": "%Inh", "setting": "WNK1", "value": 23, "unit": "%"}, {"measurement": "%Inh", "setting": "WNK2", "value": 0, "unit": "%"}, {"measurement": "%Inh", "setting": "WNK3", "value": 0, "unit": "%"}, {"measurement": "%Inh", "setting": "WNK4", "value": 0, "unit": "%"}, {"measurement": "%Inh", "setting": "YANK1", "value": 5, "unit": "%"}]}]}
